The text below walks through data of PubChem BioAssay.

The structures appear in SMILES notation.

System in the first test: not listed separately
As to the kind of experiment: probe aLAP1 signal on lysate-treated microarray – cell lysate, small-molecule microarray, COS7 lysate, primary screen (AID 1124).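 Further: lysate comes from COS7 cells expressing LAP1 and is applied at 0.3 µg/mL; score merges spot fluorescence near 667 nm with signal-to-noise over triplicate slides.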 Particulars: probe aLAP1, fluorescence, higher = more signal.
Turning to `CCOC(=O)[C@H](Cc1ccccc1)NC(=O)CCC1CC(OC(=O)NCc2cccc3ccccc23)CC2(CCCC(COC(=O)NCCc3ccccc3OC)O2)O1` (some centres undefined), the composite z-score is -0.114. `O=C1C=C[C@@H](O)[C@@H]2[C@@H]3C(=O)N(c4cccc(Oc5ccccc5)c4)C(=O)[C@@H]3CC[C@@H]12` yielded a composite z-score of -0.239. `O=C1C=C[C@@H](O)[C@@H]2[C@@H]3C(=O)N(Cc4ccccc4)C(=O)[C@@H]3CC[C@@H]12`: the composite z-score is -0.139. Still for that read-out and setting: under `COC(=O)[C@H](C)NC(=O)CCC1CC(OC(=O)NCc2ccc3c(c2)OCO3)CC2(CCCC(COC(=O)NCc3ccccc3)O2)O1` (some centres undefined) stands -0.0296; under `COc1ccc(COC(=O)NN=C2C[C@@H](O)[C@@H](O)[C@@H]3[C@@H]4C(=O)N(C(C)(C)C)C(=O)[C@@H]4CC[C@@H]23)cc1`, 0.31.

The next test deals with Sam68 (KHDRBS1). As to the kind of experiment: compounds binding KHDRBS1 protein – biochemical, small-molecule microarray, 635 nm fluorescence, primary screen (AID 1125).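 Further: score merges 667 nm channel intensity with signal to noise over triplicate slides.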 The settings on record: higher = more signal.
As for `CSCC[C@@H]1NC(=O)CC=C[C@@H](C)COC(=O)[C@H](C)COC1=O`, the composite z-score came to 1.02. Same read-out and setting: under `CC1(C)O[C@H]2O[C@H]([C@H](O)CON=C3[C@H]4CCn5c(=O)n(-c6ccccc6)c(=O)n5[C@H]4[C@H](O)[C@@H]4O[C@H]34)[C@H](O)[C@H]2O1` stands -0.773; under `COc1cccc([C@H]2Oc3ccc(OC)cc3C(=NO[C@@H](C)c3cc(-c4c(C)cc(C)cc4C)no3)[C@@H]2O)c1`, -0.156; under `CC(=O)OC[C@H]1O[C@H](C#CCCc2ccccc2)C=C[C@@H]1OC(C)=O`, 0.179.

Consider `CC(C)=CCCC(C)=CCON=C1C[C@@H](O)[C@@H](O)[C@@H]2[C@@H]3C(=O)N(C4CCCCC4)C(=O)[C@@H]3CC[C@H]12`, for which the composite z-score amounted to 1.07. Regarding `COC(=O)[C@H](C)NC(=O)CCC1CC(OC(=O)NCc2ccc3c(c2)OCO3)CC2(CCCC(COC(=O)NCCc3ccc(Cl)cc3)O2)O1` (some centres undefined), the composite z-score was 0.422. The compound `COC(=O)[C@H](C)NC(=O)CCC1CC(OC(=O)NCCc2ccc(F)cc2)CC2(CCCC(COC(=O)NCC3CCCCC3)O2)O1` (some centres undefined) displayed a composite z-score of 1.3. Still for that read-out and setting: under `CCN1C(=O)[C@H]2[C@H]3[C@H](O)[C@H](O)CC(=NO[C@H](C)c4cn([C@H](CO)Cc5ccccc5)nn4)[C@@H]3CC[C@H]2C1=O` stands 1.1; under `CCN1C(C)=C(C(=O)OC)[C@@H](c2ccccc2)N2C(=O)[C@](O)(C(=O)OC)CC(C(C)=O)=C12`, -0.37; under `C=CC[C@@H]1C=C[C@H](ON=C(C)CCN2CCCCc3nc(C)c(C)cc32)[C@@H](CO)O1`, 0.972. Same read-out and setting: under `CC(C)=NOC(C)CN1CCCCc2nc(C)c(C)cc21` (centres undefined) stands 0.313; under `CCOC(=O)[C@H](Cc1ccccc1)NC(=O)CCC1CC(OC(=O)NCCc2ccc(F)cc2)CC2(CCCC(COC(=O)NCCOc3ccccc3)O2)O1` (some centres undefined), 1.29. Same read-out and setting: under `Cc1ccc(S(=O)(=O)N[C@@H]2COC(=O)CC=C[C@@H](C)[C@H](NS(=O)(=O)c3ccc(C)cc3)COC(=O)[C@H](C)NC(=O)CC=C[C@H]2C)cc1` stands -1.17; under `CCOC(=O)CCN1C(=O)[C@H]2[C@H]3[C@H](O)[C@H](O)CC(=NOCC(C)C)[C@@H]3CC[C@H]2C1=O`, -0.0659; under `CC(=O)OC[C@H]1O[C@H](CCON=C(C)CCN2CCCc3nc(C)c(C)cc32)C=C[C@@H]1OC(C)=O`, 1.29. `Cc1cc2c(nc1C)CCCCN2CC(O)CN1CCCc2nc(-c3ccc(Br)cc3)ccc21` (centres undefined) gave a composite z-score of 0.754.

`CC(C)(C)N1C(=O)[C@H]2[C@@H]3C(=CC[C@H]2C1=O)C(=O)[C@H]1O[C@H]1[C@H]3O` showed a composite z-score of -0.657. The same measure, in the same setting: under `CC(CCN1CCCc2nc(C)c(C)cc21)=NOC[C@@H](C)[C@H](OCc1ccccc1)C(C)C` stands -0.818; under `CON=C(C)CCC(=O)OC[C@H]1O[C@H](C#Cc2ccccc2)C=C[C@@H]1Oc1ccc(C)cc1`, 0.626.

In turn, `C[C@@H]1CC[C@@H](C(=O)O)N[C@H]1c1cccc(N2CCOCC2)c1` had a composite z-score of 0.225. Same read-out and setting: under `O=C1C2=CC[C@H]3C(=O)N(C4CCCCC4)C(=O)[C@H]3[C@H]2[C@H](O)[C@@H]2O[C@H]12` stands -2.02; under `CCOC(=O)[C@H](Cc1ccccc1)NC(=O)CCC1CC(OC(=O)NCCc2ccc(F)cc2)CC2(CCCC(COC(=O)NCc3cccc(C(F)(F)F)c3)O2)O1` (some centres undefined), 1.3. Same read-out and setting: under `O=C1[C@H]2[C@H]3[C@H](O)[C@H](O)CC(=NO[C@@H]4O[C@H](CO)[C@@H](O)[C@H](O)[C@H]4O)[C@H]3CC[C@H]2C(=O)N1C[C@@H]1CCCO1` stands 0.155; under `CC(CCC(=O)OC[C@H]1O[C@H](C#Cc2ccccc2)C=C[C@@H]1Oc1ccc(C)cc1)=NOC[C@@H](C)[C@H](OCc1ccccc1)C(C)C`, -1.2.
